Each structure is given as a SMILES string. About 12,000 (3.5%) of roughly 340,000 compounds were called active. A call without a number means that no potency is given here. Another 18% or so got no clear call; they are omitted. Calls come from the whole dose curve; as a rule, active = well fitted inhibition curve with a large enough effect; inconclusive = small, poorly fitted or top-dose-only effect, or another doubt; inactive = no such curve, though single readings can be large or run the other way. Many of the other results were omitted from the sample, so actives are more common in it than they were.
Potency is the fitted concentration of half-maximal effect.

The assay can be described thus: qHTS Assay for Inhibitors of Hepatitis C Virus (HCV). As to conditions: Huh7.5.1 HCVcc-Cre infection, luciferase reporter, 44 h; series mostly up to 41.8 µM. The method in brief: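 Cells (1,000/well) were plated 4 h before compound, then infected with HCVcc-Cre virus (~0.5 moi). After 44 h further culture, infection was read as luciferase luminescence following a 15 min substrate incubation at room temperature.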
(In qHTS, concentration-response curves come from the screen itself.)
As for `COc1ccc(-c2nn(-c3ccccc3)cc2/C=N/Nc2ccccn2)cc1OC`, the Potency was 10 µM (active).

Take `Cc1cccc(C=CC(=O)c2ccc(Cl)cc2)c1`: the Potency entry is “inactive”.

Turning to `COc1ccc(CCNC(=O)C(=O)NCC2OCCN2S(=O)(=O)c2ccc(OC)c(C)c2)cc1` (stereo not given), the Potency was 15.8 µM (active).

In the case of `Cc1cc(C)cc(C(=O)NCCN2CCOCC2)c1`, the Potency result is “inactive”.

In the case of `CC(C)NC(=S)N1CCN(C(c2ccccc2)c2ccccc2)CC1`, the Potency result was “inactive”.

As to `CC12CCCCC1=CC(=O)CC2` (stereo not given), the Potency result is “inactive”.

Take `Cc1ccc(S(=O)(=O)NC(=O)Nc2nc(-c3ccc(F)c(F)c3)cs2)cc1`: the Potency entry was “inactive”.

Regarding `Oc1ccc(-c2nnc(Nc3ccccc3)c3ccccc23)cc1`, the Potency result is “inactive”.

Consider `Cc1ccc(Oc2cnn(-c3ccccc3)c(=O)c2Br)cc1`, for which the Potency entry was “inactive”.

As for `O=C(Nc1ccc(N2CCN(C(=O)c3ccccc3)CC2)c(Cl)c1)c1ncn[nH]1`, the Potency entry is “inactive”.

As for `O=C(NCc1ccccc1Cl)C(=O)NCC1CCCN1S(=O)(=O)c1cccs1` (stereo not given), the Potency entry was “inactive”.

Consider `CC(C(=O)NC1CCCC1)N1CCN(S(=O)(=O)c2ccccc2Cl)CC1` (stereo not given), for which the Potency result is “inactive”.

Turning to `Cc1ccc(NC(=O)C(C)Sc2nnc(C3CC3)n2C2CC2)cc1S(=O)(=O)N1CCOCC1` (stereo not given), the Potency entry was “inactive”.

Turning to `COc1cccc(Oc2ccc(N)cc2)c1`, the Potency entry is “inactive”.

Take `Cc1cc(Oc2ccc(Cl)cc2)nc(SCC(=O)c2ccccc2)n1`: the Potency entry is “inactive”.

Regarding `O=C(c1ccc(N2CCOCC2)c([N+](=O)[O-])c1)N1CCN(c2ccccc2F)CC1`, the Potency result was “inactive”.

Regarding `CN(C)C(=O)Oc1ccc2c(c1)O/C(=C\c1ccccc1)C2=O`, the Potency entry was “inactive”.

As for `CC(CC(=O)O)CC(=O)NNC(=O)c1cccc(Br)c1` (stereo not given), the Potency entry was “inactive”.

With `Cc1cccc(C(=O)NCc2nnc(SC(C)C(=O)Nc3nnc(C)s3)n2C)c1` (stereo not given), the Potency result is “inactive”.

For `O=C(NN=Cc1ccc([N+](=O)[O-])cc1)C1CC1`, the Potency entry was “inactive”.

Consider `CSc1ccccc1NC(=O)c1cnc2sc(C)cn2c1=O`, for which the Potency result is “inactive”.

On to `COc1ccc(-n2nnnc2SCc2nc(N)nc(N3CCOCC3)n2)cc1`, for which the Potency result is “inactive”.

Consider `COc1ccc(CC(=O)Nc2ccccc2NC(=O)c2ccco2)cc1OC`, for which the Potency result was “inactive”.

`CCN(C[C@H]1N[C@@](CC)(C(=O)OC)[C@H]2C(=O)N(Cc3ccccc3)C(=O)[C@@H]12)S(=O)(=O)c1ccccc1`: the Potency result is “inactive”.

As for `CCOC(=O)c1cc(=O)c2ccc(OCc3ccccc3)cc2o1`, the Potency result is “inactive”.

Turning to `Cn1c(=O)c(Sc2ccc(Cl)cc2)c(O)c2ccccc21`, the Potency entry is “inactive”.

With `Cc1cc(Br)ccc1NC(=O)c1sc2ncn(CC(=O)N3CCN(c4ccccn4)CC3)c(=O)c2c1C`, the Potency result is “inactive”.

Consider `CC1CC(C)CN(C(=O)COC(=O)c2ccc3ncsc3c2)C1` (stereo not given), for which the Potency result is “inactive”.

Consider `Cc1nn(CC(=O)N2CCCCC2)c(=O)c2nn(-c3ccccc3)c(C)c12`, for which the Potency entry was “inactive”.

In the case of `CCOc1ccc(C(=O)CCC(=O)Nc2ccncc2)cc1`, the Potency result was “inactive”.

Regarding `CC1CC(C)(C)CC2(C1)NC(=O)N(CC(=O)Nc1nccs1)C2=O` (stereo not given), the Potency entry is “inactive”.

Turning to `CCN(C(=O)COC(=O)CCOc1cccc(C)c1)c1c(N)n(Cc2ccccc2)c(=O)[nH]c1=O`, the Potency result is “inactive”.

For the molecule `COc1ccc(C(=O)NC2=NCCS2)c(OC)c1`, the Potency result is “inactive”.

On to `Cc1cnc(NC(=O)CSc2c(Cl)cccc2Cl)s1`, for which the Potency entry is “inactive”.

Turning to `Cc1ccc(S(=O)(=O)CCC(=O)OCC(=O)NCCc2ccc(S(N)(=O)=O)cc2)cc1`, the Potency entry is “inactive”.

For the molecule `O=C(COc1cccnc1[N+](=O)[O-])Nc1ccc(Cl)cc1F`, the Potency entry was “inactive”.

For the molecule `N#Cc1ccc(C2=CC(=O)C[C@H](c3ccc(Cl)cc3)C2)cc1`, the Potency result was “inactive”.

As for `O=C(COC(=O)c1ccc2ncsc2c1)Nc1ccc(Cl)cc1`, the Potency result is “inactive”.

Take `Nc1ccc(Oc2ccc(Cl)cc2)cc1`: the Potency was 7.94 µM (active).

Consider `Cc1cc(Br)ccc1NC(=O)c1cnc(N2CCN(c3ccccn3)CC2)c2ccccc12`, for which the Potency is 2.51 µM (active).

`C[C@H]1COC(=O)[C@H](CC(=O)OC(C)(C)C)C/C=C\C[C@@H](CC(=O)N[C@H](CO)Cc2ccccc2)C(=O)N1`: the Potency entry is “inactive”.

For the molecule `O=C(NCc1ccccc1Cl)c1ccc2c(=O)n(CC3CCCO3)c(=S)[nH]c2c1` (stereo not given), the Potency is 6.31 µM (active).

As for `Cc1ccc(S(=O)(=O)N(Cc2cccc([N+](=O)[O-])c2)C(=O)N2CCN(C)CC2)cc1`, the Potency entry is “inactive”.

Regarding `C/C=C/c1ccc(OCCCCN2CCC(C)CC2)c(OC)c1`, the Potency is 14.1 µM (active).

For `O=c1oc2ccccc2cc1-c1csc(Nc2ccc(O)cc2)n1`, the Potency is 31.6 µM (active).

On to `Cc1cnc(NC(=O)c2ccc(Cl)nc2)s1`, for which the Potency result was “inactive”.

Regarding `Cc1cccc(OCCC(=O)OCc2csc(CC(=O)Nc3ccccc3C)n2)c1`, the Potency result is “inactive”.

As to `CN(C)S(=O)(=O)c1cccc(NC(=O)COC(=O)/C=C/c2cccs2)c1`, the Potency entry was “inactive”.

Take `COc1ccc2[nH]c3c(c2c1)CCN1C(=O)C(CC(=O)NCCc2ccccn2)C[C@H](C(=O)N2CCOCC2)[C@@]31C` (stereo not given in full): the Potency result is “inactive”.

For `Cc1cccc(NC(=S)N(CCN(C)C)C(C)c2ccco2)c1` (stereo not given), the Potency result was “inactive”.

As for `Cc1ccccc1C(=O)NC(=S)Nc1ccc(N2CCN(C(=O)c3ccccc3)CC2)cc1`, the Potency is 11.2 µM (active).

For the molecule `Cc1cc(C)cc(NC(=O)C(c2ccccc2)N2CCN(CC(=O)N3CCCC3)CC2)c1` (stereo not given), the Potency result is “inactive”.

Turning to `CN1CCC(N(C)C(=O)c2ccc(Cl)c(S(=O)(=O)Nc3ccc(Cl)cc3)c2)CC1`, the Potency result was “inactive”.

Consider `CCOc1ccc(-n2c(O)c(/C=N/c3ccnn3Cc3ccncc3)c3ccccc3c2=O)cc1`, for which the Potency entry is “inactive”.

Turning to `CCOC(=O)CSc1nc2c(sc(=S)n2CCc2ccccc2)c(=O)n1Cc1ccco1`, the Potency was 14.1 µM (active).

Take `COc1ccc(CNC(=O)COC(=O)C(CCSC)N2C(=O)c3ccccc3C2=O)cc1` (stereo not given): the Potency entry is “inactive”.

For `COc1ccc(-c2nc(CCNC(=O)c3ccc(Br)o3)cs2)cc1`, the Potency was 10 µM (active).

`CCN1CCc2c(C#N)c(NCc3ccccc3)nc(NCCO)c2C1`: the Potency entry is “inactive”.

Consider `CC(NC(=O)c1ccccc1SCC(=O)N1CCCC1)c1ccccc1` (stereo not given), for which the Potency result was “inactive”.

As to `CCOc1ccc(C(CCc2ccccc2)NC(=O)c2ccc(OC)c(OC)c2)cc1OCC` (stereo not given), the Potency was 10 µM (active).

Take `CC[C@]1(C(=O)OC)[C@H]2C(=O)N(Cc3ccccc3)C(=O)[C@H]2[C@H]2CN=C(SCc3ccccc3)N21`: the Potency result is “inactive”.

As for `Cc1ccccc1NC(=S)NNC(=O)c1cccc(Br)c1`, the Potency entry is “inactive”.

`O=C(O)CCCc1ccccc1`: the Potency result was “inactive”.

Regarding `N#C/C(=C\c1ccc(-c2cccc([N+](=O)[O-])c2)o1)C(=O)NCCN1CCOCC1`, the Potency is 14.1 µM (active).

Take `O=C1CSc2ccc(C(=O)NCc3ccccn3)cc2N1`: the Potency result is “inactive”.

Values taken from PubChem BioAssay AID651820 (National Center for Advancing Translational Sciences (NCATS), 2012).
